Results with a measured potency or affinity are listed apart.
Each molecule was assayed against ATP-dependent translocase ABCB1 (Homo sapiens) (UniProt P08183) (assay: inhibition of P-gp mediated JC-1 efflux – Jurkat-DNR cells, flow cytometry, dose response (AID 1689)). Conditions: series mostly up to 66.6 µM; inhibition: at the top concentration;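 active = curve fits scoring over 52 on a 0 to 100 blend rewarding potency under 10 µM and span over 20%; inactive = the rest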.
ATP-dependent translocase ABCB1 (Homo sapiens), sequence (P08183 whole entry, looked up): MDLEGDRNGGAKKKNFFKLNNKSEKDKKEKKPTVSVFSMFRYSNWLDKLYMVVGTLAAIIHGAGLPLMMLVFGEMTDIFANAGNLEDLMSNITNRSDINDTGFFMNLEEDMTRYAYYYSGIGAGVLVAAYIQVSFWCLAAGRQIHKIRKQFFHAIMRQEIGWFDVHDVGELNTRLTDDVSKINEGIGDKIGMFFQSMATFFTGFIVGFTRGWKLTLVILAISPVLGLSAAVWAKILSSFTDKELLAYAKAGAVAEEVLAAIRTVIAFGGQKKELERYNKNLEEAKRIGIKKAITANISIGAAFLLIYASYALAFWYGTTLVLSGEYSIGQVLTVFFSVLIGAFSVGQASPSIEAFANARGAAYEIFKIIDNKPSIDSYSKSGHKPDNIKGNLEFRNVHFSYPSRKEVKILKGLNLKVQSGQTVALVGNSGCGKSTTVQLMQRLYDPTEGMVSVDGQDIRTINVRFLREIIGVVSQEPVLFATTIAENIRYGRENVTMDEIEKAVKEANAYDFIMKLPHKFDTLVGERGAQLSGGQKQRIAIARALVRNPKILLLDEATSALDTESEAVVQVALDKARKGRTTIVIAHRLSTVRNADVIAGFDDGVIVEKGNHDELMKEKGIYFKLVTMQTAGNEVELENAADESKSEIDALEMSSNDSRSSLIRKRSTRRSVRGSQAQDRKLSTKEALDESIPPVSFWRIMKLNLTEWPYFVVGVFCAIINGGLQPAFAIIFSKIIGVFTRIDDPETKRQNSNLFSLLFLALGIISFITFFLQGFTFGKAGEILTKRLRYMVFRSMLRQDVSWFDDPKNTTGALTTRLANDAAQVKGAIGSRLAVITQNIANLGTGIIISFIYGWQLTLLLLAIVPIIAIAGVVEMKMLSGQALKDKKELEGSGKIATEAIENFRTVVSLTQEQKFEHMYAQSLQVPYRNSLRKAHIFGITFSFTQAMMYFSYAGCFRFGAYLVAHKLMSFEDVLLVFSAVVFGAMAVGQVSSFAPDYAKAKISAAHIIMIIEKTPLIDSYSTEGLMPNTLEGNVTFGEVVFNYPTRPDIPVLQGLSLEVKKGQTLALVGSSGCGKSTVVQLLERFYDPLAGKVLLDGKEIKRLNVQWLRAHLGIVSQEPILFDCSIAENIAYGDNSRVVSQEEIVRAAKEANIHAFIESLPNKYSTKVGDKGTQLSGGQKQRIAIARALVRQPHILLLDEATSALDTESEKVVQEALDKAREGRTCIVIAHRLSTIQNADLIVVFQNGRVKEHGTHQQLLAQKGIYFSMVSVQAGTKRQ

inhibition, inactive:
CN1CCN(C2=CC3=CC(=C(C#N)C#N)CCC3CC2)CC1 (stereo not drawn) 44.9%, Cc1cc(C)c(C#N)c(SCc2c(F)cccc2[N+](=O)[O-])n1 14.2%, O=[N+]([O-])c1ccc(Nc2nc(Cl)nc(NCCO)n2)cc1 9.77%, CC1=NN(c2ccc([N+](=O)[O-])cc2)C(=O)/C1=C/N(C)C 27.7%, COc1cc(C(=O)Nc2ccc(S(=O)(=O)NC(C)C)cc2)cc(OC)c1OC 3.51%, Cc1c(C(=O)Nc2ccc(F)cc2)c2ccccn2c1CCc1ccncc1 19.6%, CCCCN(C)C1=CC2=CC(=C(C#N)C#N)CCC2CC1 (stereo not drawn) 29.7%, CC(=O)Nc1ccc(Nc2ccc(S(=O)(=O)C(F)(F)F)cc2[N+](=O)[O-])cc1 15.1%, CCN(CC)C1=CC2=CC(=C(C#N)C#N)CCC2CC1 (stereo not drawn) 98.6%, CC(C)C(NS(=O)(=O)c1ccccc1)C(=O)OCc1cc([N+](=O)[O-])cc2c1OCOC2 (stereo not drawn) 3.67%, CNc1nc2cc([N+](=O)[O-])c([N+](=O)[O-])cc2nc1NC 10.5%, CCOC(=O)c1sc2cc([N+](=O)[O-])cc(SCC(C)C)c2c1N 56.3% [at 2.47 µM], COC(=O)c1ccc(C(C(=O)NC2CCCCC2)N(Cc2ccccc2)C(=O)Cc2cccs2)cc1 (stereo not drawn) 35.9%, CCOc1ccccc1NC(=O)C(OC(=O)c1ccc(N(C)C)cc1)c1ccccc1 (stereo not drawn) 6.84%, CCCCN1/C(=C/c2ccc3ccccc3[n+]2CC)Sc2ccccc21 7.55%, COc1ccccc1Nc1nc2nonc2nc1N1CCCCC1C (stereo not drawn) 5.44%, COc1cccc(-c2nc(N3CC(C)CC(C)C3)c3ccccc3n2)c1O (stereo not drawn) 28.2%, CN(C)c1ccc(/C=C2\SC(=S)N(Nc3ncc(C(F)(F)F)cc3Cl)C2=O)cc1 42%, COC(=O)c1cc(NC(=O)c2ccccc2)c(=O)oc1/C=C/Nc1ccc(Oc2ccccc2)cc1 -244%, N#CC(C#N)=C1C=C2C=C(N3CCCCCC3)CCC2CC1 (stereo not drawn) -21.8%, COc1ccc(CCNC(=O)COC(=O)/C=C/c2ccc(OC)c(OC)c2)cc1 -20.9%, COc1ccc2cc(C(=O)OC(C)C)sc(=O)c2c1OC 12.8%, N#CC(C#N)=C1C=C2C=C(N3CCOCC3)CCC2CC1 (stereo not drawn) -7.21%

From PubChem BioAssay AID1689 (NMMLSC, 2009)
